Measured values from PubChem BioAssay AID1903 (Southern Research Specialized Biocontainment Screening …, 2009).
Several values for one entry are separate records, joined by “and”; a condition that tells them apart may be missing. Equal entries are not always repeated. The whole screen tested about 310,000 compounds, of which about 1,200 (0.39%) were called active. Not all results are given here. Potency and affinity values are given separately. A number with no mark means an inactive call. The rule behind the calls is not given here.

target: Large T antigen (Simian virus 40) (UniProt P03070); test: TAg ATPase/helicase activity blockers – biochemical (AID 1903); conditions: SV40 large T antigen ATPase/helicase inhibition assay; at 20 µM; hits give high values
Sequence (P03070 whole entry, looked up): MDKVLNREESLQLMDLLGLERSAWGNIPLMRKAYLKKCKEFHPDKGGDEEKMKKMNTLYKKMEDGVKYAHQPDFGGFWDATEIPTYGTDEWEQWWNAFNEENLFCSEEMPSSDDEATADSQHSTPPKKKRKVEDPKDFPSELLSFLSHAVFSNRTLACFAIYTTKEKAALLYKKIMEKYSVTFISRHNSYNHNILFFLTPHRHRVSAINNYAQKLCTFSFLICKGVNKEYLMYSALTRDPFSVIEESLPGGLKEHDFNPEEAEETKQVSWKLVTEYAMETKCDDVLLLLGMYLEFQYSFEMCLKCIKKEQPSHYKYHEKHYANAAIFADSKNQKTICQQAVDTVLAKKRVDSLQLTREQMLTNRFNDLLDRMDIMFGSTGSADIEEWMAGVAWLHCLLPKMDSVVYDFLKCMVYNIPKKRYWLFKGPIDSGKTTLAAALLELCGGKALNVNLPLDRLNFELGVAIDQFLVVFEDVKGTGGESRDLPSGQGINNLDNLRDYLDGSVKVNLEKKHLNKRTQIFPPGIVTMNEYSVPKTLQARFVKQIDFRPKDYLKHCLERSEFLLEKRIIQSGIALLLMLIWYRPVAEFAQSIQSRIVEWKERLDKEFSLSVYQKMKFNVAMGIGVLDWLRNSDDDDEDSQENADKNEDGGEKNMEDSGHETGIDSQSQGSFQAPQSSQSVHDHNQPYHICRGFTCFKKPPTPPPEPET

Compound | inhibition
CNC(=O)COC(=O)c1nc(-n2nc(C)cc2C)ccc1Cl | 1.24%
COc1ccc(C(=O)Nc2nccs2)cc1 | 4.19%
COc1ccc(/C=C\c2nc(O)c([N+](=O)[O-])c(=O)[nH]2)cc1O | 5.95%
O=c1[nH]c(/C=C\c2ccc(O)c(Cl)c2)nc(O)c1[N+](=O)[O-] | 22.7%
Cc1csc(Sc2ccc(S(=O)(=O)N3CCCC3)cn2)n1 | 10.9%
O=C(O)c1cc(-c2cccs2)nc2ccc(Br)cc12 | 15.7%
NC(=O)c1nsc(C(=O)N(c2ccc(F)cc2)C(C(=O)NCC2CCCO2)c2ccc3ncccc3c2)c1N (stereo not given) | -0.08%
NS(=O)(=O)c1cccc(C(=O)NC2CCSc3ccccc32)c1 (stereo not given) | -2.32%
O=C(NC1CCSc2ccccc21)c1ccc(Cl)c(S(=O)(=O)N2CCOCC2)c1 (stereo not given) | 9.03%
COC(=O)C1=C(C)NC(=S)N(C(C)=O)C1c1ccc(OC)c(OC)c1 (stereo not given) | 9.87%
COC(=O)Cc1c(C)c2ccc(OCC(=O)c3ccc(OC)c(OC)c3)cc2oc1=O | 14.4%
Cc1csc(NC(=O)CS(=O)(=O)Cc2ccccc2)n1 | 0.95%
COc1cccc(NC(=O)c2cc([N+](=O)[O-])ccc2NC(=O)CNCC2CCCO2)c1 (stereo not given) | 3.88%
O=C(CSc1nc2ccccc2n1CCc1ccccc1)N1CCOCC1 | 11.6%
O=C(CSc1nc2ccccc2n1CCc1ccccc1)NC1CC1 | 5.51%
Cc1cc(C)nc(SCC(=O)c2ccc(O)c(O)c2)n1 | 35.3%
Cc1cc(SCC(=O)c2ccc(O)c(O)c2)nc2ccccc12 | 35.4%
Cn1c(SCC(=O)c2ccc(O)c(O)c2)nnc1-c1ccccc1 | 27.2%
Cc1cc(SCC(=O)c2ccc(O)c(O)c2)n2nc(C)c(-c3ccccc3)c2n1 | 31.3%
Cc1cc(-c2nnc(CCC(=O)N(C)C(C)c3cccs3)o2)no1 (stereo not given) | 22%
CCC(C)N(C(=O)COC(=O)COc1c(C)cc(C)cc1C)C1CCS(=O)(=O)C1 (stereo not given) | 7.34%
COCC1CCN(C(=O)c2ccc3oc(Cc4ccc(Cl)cc4)nc3c2)C1 (stereo not given) | 11.1%
Cc1sc2ncnc(Sc3ccccc3C(=O)Nc3ccc(C#N)cc3)c2c1C | 9.82%
Cc1nn(-c2ccccc2)c(Cl)c1/C=N\NC(=O)c1cncc(Br)c1 | 22%
CC(=O)c1ccc(N2C(=O)NC3(CCCCC3)C2=O)cc1 | 3.35%

Compound | inhibition
COc1cccc(-c2nc(CS(=O)(=O)CC(=O)Nc3cc(C)ccc3C)c(C)o2)c1 | 15.6% and 1.41%
CCN(CC)S(=O)(=O)c1ccc(N/N=C/c2cccnc2)nc1 | 9.01%
COc1cccc(/C=N/Nc2cc(Cl)nc(C)n2)c1O | 21%
CCN(CC)S(=O)(=O)c1ccc(N/N=C/c2ccc(O)cc2O)nc1 | 21.6%
Cc1cc(N/N=C/c2ccc(O)cc2)nc(NS(=O)(=O)c2ccccc2)n1 | 10.1%
Cc1nc(Cl)cc(N/N=C/c2ccc(O)cc2O)n1 | 24.5%
COc1ccc(/C=N/Nc2cc(C)nc(NS(=O)(=O)c3ccc(C)cc3)n2)cc1 | 11.9%
COc1ccccc1C(=O)N/C(=C/c1cccc([N+](=O)[O-])c1)C(=O)Nc1cccc(C(=O)O)c1 | -0.39%
O=C(O)CN1C(=O)c2ccc(Oc3ccc([N+](=O)[O-])cc3)cc2C1=O | 7.08%
CCOCCCn1c(SCC(=O)Nc2ccc3[nH]c(=O)[nH]c3c2)nc2ccccc2c1=O | 10.2%
O=C(Cc1c(Cl)cccc1Cl)N/N=C/c1cccnc1 | 17.8%
COc1cc(C(=O)CSc2nnc(-c3ccc(O)cc3)n2CC2CCCO2)ccc1NC(C)=O (stereo not given) | 4.93%
COc1ccc(CCN2C(=O)NC(NS(=O)(=O)c3ccc(Cl)cc3)(C(F)(F)F)C2=O)cc1OC (stereo not given) | 12.9%
O=C(COC(=O)C1COc2ccccc2O1)Nc1cccc(S(=O)(=O)N2CCCCC2)c1 (stereo not given) | 11.3%
CN(c1ccc(C(=O)Nc2ccc3c(c2)OCO3)cc1)S(C)(=O)=O | 14.1%
COc1ccc2c(C)c(CC(=O)N3CCN(C(=O)C4COc5ccccc5O4)CC3)c(=O)oc2c1C (stereo not given) | 12%
Cc1c(CC(=O)N2CCN(C(=O)C3COc4ccccc4O3)CC2)c(=O)oc2c(C)c(O)ccc12 (stereo not given) | 24.4%
Cc1cccn2c(=O)c3cc(C(=O)NC4CCCCC4)c(=N)n(Cc4ccccc4)c3nc12 | 5.16%
Cc1nc2sc3c(c2c(=O)o1)CCC3 | 9.19%
Cc1nc2sc3c(c2c2nc(-c4ccco4)nn12)CCCC3 | 14.8%
COc1ccc(C(=O)NCC(=O)OCc2ccccc2F)cc1 | 6.15%
O=C(COc1ccc(S(=O)(=O)N2CCOCC2)cc1)NCCCn1ccnc1 | 7.23%
COc1cccc(CNS(=O)(=O)c2c(C(=O)N3CCCCCC3)c(C)n(C)c2C)c1 | 2.83%
CC(C)CN(CC(C)C)C(=O)CN1C(=O)NC2(CCc3ccccc3C2)C1=O (stereo not given) | 23.5%
N#Cc1c(N)sc(=S)c2c1CCCC2 | 29.3%

Compound | inhibition
N#Cc1c(N)sc2c1CCCCCC2 | 32%
Cn1c(CNC(=O)c2ccc3c(c2)OCO3)nnc1SCC(=O)Nc1ccccc1Cl | 10.7%
COc1ccc(Cc2c(N)nc(N)nc2N)cc1 | -2.12%
Nc1ccc(OCCc2ccccc2)cc1 | 30.9%
CC(C)C1N=C2c3ccccc3N=C(SCC(=O)NCCc3ccc(S(N)(=O)=O)cc3)N2C1=O (stereo not given) | 1%
CC(C)C1N=C2c3ccccc3N=C(SCC#N)N2C1=O (stereo not given) | 6.69%
Cc1ccc(-c2nnc(SCC(=O)N3c4ccccc4NC(=O)C3(C)C)n2N)cc1 | 4.15%
COc1cc(/C=C/c2ccc(O)cc2)cc(OC)c1 | 11.3% and 1.99%
CC(/C=C/c1ccccc1)=N/O | 10.9%
CCOc1ccc(/C=C\C(C)=N\O)cc1 | 29.6%
O=C(/C=C/c1ccc(O)c(O)c1)NC(=O)c1ccccc1O | 6.12%
O=Cc1ccc(O)c(O)c1 | 34.4%
Nc1cccc(/C=C/C(=O)O)c1 | 15.7%
COc1cc(/C=C/C(=O)O)ccc1O | 24.2%
Cc1ccc(/C=C/C(=O)c2ccccc2O)cc1 | 11.7%
Cc1nc2ccccc2c(=O)n1-c1ccc(NS(=O)(=O)c2ccccc2)cc1 | -1.73%
NC(=O)C1CCN(C(=O)c2cccc3ccccc23)CC1 | 16.8%
CCOC(=O)CC1C(=O)NCCN1C(=O)c1ccc(Cl)cc1Cl (stereo not given) | 3.58%
Fc1ccc(C2c3cccn3CCN2C(=S)Nc2cccc(F)c2)cc1 (stereo not given) | 6.14%
Cn1c(=O)c(C(=O)CN2CCN(S(=O)(=O)c3ccccc3)CC2)c(N)n(Cc2ccccc2)c1=O | 2.73%
COC(=O)C1C(=O)c2c([nH]c(C(=O)OC3CCCCC3)c2C)CC1C (stereo not given) | 0.84%
O=C1OC(c2ccc3c(c2)OCO3)N(C(=O)c2ccc(Cl)c(Cl)c2)c2ccccc21 (stereo not given) | 10.3%
CCCC(=O)N(c1ccc2oc(=O)sc2c1)S(=O)(=O)c1ccccc1 | 22.9%
COc1ccc(C(CNC(=O)COc2ccccc2)N2CCOCC2)cc1 (stereo not given) | 5.3%
CCCc1cc(=O)[nH]c(SCCCCN2C(=O)c3ccccc3C2=O)n1 | 16.4%

Compound | inhibition
CC(C)c1ccc(/C=C/C(=O)O)cc1 | 15.3%
O=C(/C=C/c1ccc(O)cc1)c1c(O)cc(O)cc1O | 3.62%
CC1Cc2ccccc2N1CC(=O)Nc1ccc(N2CCOCC2)cc1 (stereo not given) | 27%
CC(Nc1ccc2c(c1)OCCO2)C(=O)N1c2ccccc2CC1C (stereo not given) | 16.6%
c1ccc(-c2ccc3c(c2)NC(C2Nc4cc(-c5ccccc5)ccc4O2)O3)cc1 (stereo not given) | 19.8%
O=C1CCNc2ccc(-c3ccccc3)cc21 | 5.5%
Nc1cccc2c1C(=O)N(Cc1cccc(Cl)c1)C2=O | 1.68%
O=C1c2ccccc2C(=O)N1Cc1cc(Cl)c(O)c([N+](=O)[O-])c1 | 6.24%
O=C(c1cccs1)N1CCCC(N2CCN(c3ccc(F)cc3)CC2)C1 (stereo not given) | 7.59%
Cn1c(=O)n(Cc2ccccc2F)c2ccccc21 | 9.44%
NS(=O)(=O)c1ccc(N=Nc2ccc(O)c3ncccc23)cc1 | 13.3%
Nc1nc(O)c(N=Nc2ccc(S(N)(=O)=O)cc2)c(=O)[nH]1 | -12.8%
COc1ccc2[nH]c(=O)c(CN(CCO)S(=O)(=O)c3ccc4c(c3)OCCO4)cc2c1 | -3.52%
O=[N+]([O-])c1cc(Cl)c(O)c2ncccc12 | 14.7%
O=[N+]([O-])c1ccc(O)c2ncccc12 | -8.5% and 12.1%
COCc1cc(SC2CCCCC2)nc(C)n1 | 10.5%
O=C(CSc1nc2[nH]ncc2c(=O)[nH]1)Nc1nccs1 | 12.6%
CCN(CC1CCCO1)C(=O)CCc1nnc(CCc2ccc(OC)cc2)o1 (stereo not given) | 0.66%
O=C1CCC(=O)N1c1nc2nc(-c3ccccc3)cc(-c3ccccc3)n2n1 | 3.94%
COc1ccccc1N1CCN(C(=S)Nc2ccc(S(=O)(=O)N3CCOCC3)cc2)CC1 | -0.03%
CN1CCN(CC(=O)Nc2cc(S(=O)(=O)N3CCOCC3)ccc2Cl)CC1 | 8.7%
O=C(CN1CCN(c2ccc(O)cc2)CC1)Nc1cc(S(=O)(=O)N2CCCCC2)ccc1Cl | 28.7%
CC(=O)N1CCN(CC(=O)Nc2cc(S(=O)(=O)N3CCOCC3)ccc2C)CC1 | 10.5%
O=S(=O)(c1ccc(NC(=S)N2CCN(c3ccccc3F)CC2)cc1)N1CCOCC1 | 11.6%
Cc1ccc(S(=O)(=O)N2CCN(CC(=O)Nc3ccc(N4CCOCC4)cc3)CC2)cc1C | 10.9%
